Source: PubChem BioAssay (several laboratories)
DUSP3 inh: blocks human VHR1 dual specificity phosphatase | P51452 | recombinant VHR phosphatase, pNPP absorbance | inhibition, % at 13.3 µM | 290,000 tested, 0.52% active | AID 1654; in the data active means inhibition above about 50%
Target sequence (P51452 whole entry, looked up): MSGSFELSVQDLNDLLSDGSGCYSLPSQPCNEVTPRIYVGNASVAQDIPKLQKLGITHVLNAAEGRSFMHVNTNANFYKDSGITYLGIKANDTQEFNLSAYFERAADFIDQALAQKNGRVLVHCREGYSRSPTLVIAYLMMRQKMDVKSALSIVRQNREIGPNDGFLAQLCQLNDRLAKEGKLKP
BJeLR lethal: BJeLR cell viability loss | BJeLR (HRASV12) viability, CellTiter-Glo ATP luminescence, 48 h | inhibition, % (no concentration beside the values) | 300,000 tested, 0.17% active; in the data active means inhibition above about 50%; inconclusive means no clear call, values can overlap the other calls
MazF activator: activators of E. coli MazEF toxin-antitoxin RNase. P0AE70. FAM/BHQ RNA-DNA oligo cleavage fluorescence, 5 h. activation, % at 20 µM. 350,000 tested, 0.32% active. AID 504720; in the data active means activation above about 50%
Target sequence (P0AE70 whole entry, looked up): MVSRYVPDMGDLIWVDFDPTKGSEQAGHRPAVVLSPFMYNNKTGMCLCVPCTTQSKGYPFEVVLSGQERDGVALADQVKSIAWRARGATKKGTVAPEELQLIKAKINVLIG
Vc quorum ag: inducers of Vibrio cholerae quorum light production without autoinducers; V. cholerae BH1578 lux reporter, luminescence, 6 h; activation, % at 18.7 µM; 350,000 tested, 0.16% active; in the data active means activation mostly above about 9.7%, no sharp cut-off; inconclusive means no clear call, values can overlap the other calls; inactive means mostly below about 3.7%
SARS 3CLpro inh: SARS-CoV 3CLpro protease inhibition. recombinant SARS-CoV 3CLpro, quenched FRET peptide cleavage. inhibition, % at 6 µM. 290,000 tested, 0.14% active. AID 1706; in the data active means inhibition above about 12%
PfHsp40 rescue: compounds rescuing yeast from Plasmodium falciparum HSP40 toxicity | 340,000 tested, 0.68% active | AID 504582 | S. cerevisiae expressing PfHsp40, growth rescue, ATP luminescence | growth rescue, % at 12.5 µM; in the data active means growth rescue above about 28%, passing the limit was not always enough; inconclusive means no clear call, values can overlap the other calls;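 further: yeast W303a lacking pdr1 and pdr3 grown in galactose medium; growth measured after three days at 30 °C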
Of the large screens only hits and unclear results are named; the others gave an inactive call. The list is not random: actives were taken first. Their share in the collection is about 1.7%.

O=[N+]([O-])c1ccc(Nc2ccccc2)c2nonc12	none
CC(=O)c1ccc(N2CCN(C(=O)c3cc4c(C)nc5ccccc5c4o3)CC2)cc1	MazF activator 56
Cc1ccc(C(=O)NCC(=O)N2CCN(c3ccccc3O)CC2)s1	none (no result: DUSP3 inh, BJeLR lethal, SARS 3CLpro inh, PfHsp40 rescue)
COc1cccc(CN(C)C(=O)c2ccc(OCC(=O)N3CCOCC3)c(OC)c2)c1	none (no result: DUSP3 inh, BJeLR lethal, SARS 3CLpro inh)
N#C/C(=C\c1ccc(-c2nc3ccccc3s2)o1)C(N)=O	none
Cc1ccc(C(=O)N(CCc2ccccc2)Cc2ccccc2)cc1S(=O)(=O)N1CCCCC1	none (no result: DUSP3 inh, SARS 3CLpro inh)
O=C(/C=C/c1cccc(Cl)c1)c1ccc([N+](=O)[O-])o1	BJeLR lethal 107.4 (no result: DUSP3 inh, SARS 3CLpro inh)
CC(=O)Nc1nc(C)c(Oc2ccc(Cl)cc2Cl)c(=O)[nH]1	Vc quorum ag 17
COc1ccc(OC)c(-c2c(C#N)c(N)nc3c2c(=O)nc2sccn23)c1	none
Oc1c(Cl)cc(CN2CCOCC2)c2cccnc12	PfHsp40 rescue inconclusive (no result: DUSP3 inh, BJeLR lethal, SARS 3CLpro inh)
C#CCN1C(=O)S/C(=C\c2ccc(N3CCOCC3)cc2C)C1=O	MazF activator 310
Cc1ccc2[nH]c3c(c2c1)CN(C(=O)CN1CCN(C(=O)c2ccco2)CC1)CC3	none (no result: MazF activator, Vc quorum ag, PfHsp40 rescue)
COc1ccc(N=C2S/C(=C\c3ccc(Cl)c([N+](=O)[O-])c3)C(=O)N2CCN(C)C)cc1	BJeLR lethal 59
COc1ccc(OC)c(/C=N/n2c(-c3n[nH]c4c3CCC4)n[nH]c2=S)c1	none
COc1ccc2[nH]c3c(=O)n(CCCN4CCOCC4)cnc3c2c1	none
Cn1c(=O)c(-c2cccc(Cl)c2)c(O)c2ccccc21	none (no result: DUSP3 inh, SARS 3CLpro inh)
COc1ccc(-c2nc(CS(=O)CC(=O)NC3CCCCC3C)c(C)o2)cc1 (configuration not stated)	PfHsp40 rescue inconclusive
COC(=O)/C=c1/s/c(=C(\C#N)C(=O)NCc2ccco2)n(-c2ccc(C)cc2)c1=O	MazF activator 65
CC(C)n1cc(/C=C/c2cc[n+](C)cc2)c2ccccc21	MazF activator 69
COCCCn1c(C)nnc1SCC(=O)Nc1cccc(C)c1	DUSP3 inh 60.0
CCOc1cc(CN2CCC(N3CCC(C(=O)NC4CC4)CC3)CC2)ccc1O	none (no result: DUSP3 inh, BJeLR lethal, SARS 3CLpro inh, PfHsp40 rescue)
COc1cccc(Oc2cncnc2-c2ccc(OC)cc2O)c1	PfHsp40 rescue 56.4
CCn1c(SCC(=O)NNC(=O)Cc2ccccc2)nnc1-c1ccccc1	none
NC(Cc1ccc(F)cc1)c1csc(Nc2cc(Oc3ccccc3)ncn2)n1 (configuration not stated)	none (no result: DUSP3 inh, BJeLR lethal, MazF activator, SARS 3CLpro inh, PfHsp40 rescue)
Nc1nonc1-n1nnc(C(=O)N/N=C/c2cccc(Cl)c2)c1CN1CCCC1	Vc quorum ag 32.0 (no result: DUSP3 inh, SARS 3CLpro inh)
O=S(=O)(c1ccc(Cl)cc1)N1CCC2(CC1)OCCN2S(=O)(=O)c1cccs1	PfHsp40 rescue 55 (no result: DUSP3 inh, SARS 3CLpro inh)
CCOC(=O)C(C)n1cnc2c(oc3ccccc32)c1=O (configuration not stated)	DUSP3 inh 51
Cc1ccccc1NC(=O)N1CCNC(=O)C1CC(=O)Nc1cc(Cl)ccc1Cl (configuration not stated)	none
CCN(CC)N=Nc1[nH]nc2nc(C)cc(C)c12	PfHsp40 rescue 45.1
O=C(Nc1cccc(F)c1)c1ccc(-c2cccnc2)c2ccoc12	none (no result: DUSP3 inh, BJeLR lethal, MazF activator, SARS 3CLpro inh, PfHsp40 rescue)
O=[N+]([O-])c1cc(S(=O)(=O)Nc2ccccc2)ccc1N1CCN(c2ccc(O)cc2)CC1	none
Nc1nonc1-n1nnc(C(=O)N/N=C/c2cccc(F)c2)c1CN1CCCC1	Vc quorum ag 28 (no result: DUSP3 inh, SARS 3CLpro inh)
O=S(=O)(Nc1ccc(N=Nc2ccccc2)cc1)c1ccccc1	PfHsp40 rescue 102
O=c1cc(-c2c(O)c3ccccc3n(Cc3ccccc3)c2=O)[nH][nH]1	PfHsp40 rescue 155
c1ccc(-c2cnnc(-c3ccccn3)n2)cc1	none (no result: DUSP3 inh, SARS 3CLpro inh)
COc1ccc(CCN(CC(=O)NC2CCCC2)C(=O)Cn2nnc(-c3ccc(C)o3)n2)cc1OC	none
Cc1cc(/C=C2\C(=O)NC(=O)N(c3ccc(Br)cc3)C2=O)c(C)n1C	MazF activator 87
Cc1ccc(CCNC(=O)c2nnn(-c3cc(C)cc(C)c3)c2N)cc1	PfHsp40 rescue 48
COc1ccc(NC(=O)c2cc(-c3ccccc3)oc2C)cc1	none
Cc1ccc(-c2csc(NC(=O)c3cccc([N+](=O)[O-])c3C(=O)O)n2)cc1	none
COc1cc(CNc2ncnc3c2ncn3[C@H]2CN(Cc3ccc4c(c3)OCO4)C[C@@H](CO)O2)cc(OC)c1OC	none (no result: DUSP3 inh, BJeLR lethal, MazF activator, SARS 3CLpro inh, PfHsp40 rescue)
O=c1cc(-c2ccc(O)c(O)c2)oc2ccc3ccccc3c12	none (no result: DUSP3 inh, BJeLR lethal, SARS 3CLpro inh)
CN(CCc1cnn(C)c1)Cc1cn(C)nc1-c1ccc2c(c1)OCCO2	DUSP3 inh 52
CCOC(=O)Nc1ccc2c(c1)C(=NO)c1ccccc1-2	PfHsp40 rescue 207 (no result: DUSP3 inh, BJeLR lethal, SARS 3CLpro inh)
CCOC(=O)C1CCN(C2CC(=O)N(c3cccc(Cl)c3)C2=O)CC1 (configuration not stated)	PfHsp40 rescue 176
Cc1oc2c(c1C(=O)c1ccccc1)C(=O)C(=O)c1ccccc1-2	PfHsp40 rescue 97
Oc1ccccc1O	none (no result: DUSP3 inh, BJeLR lethal, SARS 3CLpro inh)
COCCCN1C(=O)C(CC(=O)NCCCCc2ccccc2)CC(C(=O)N2CCOCC2)=C1C (configuration not stated)	none (no result: DUSP3 inh, BJeLR lethal, SARS 3CLpro inh, PfHsp40 rescue)
Nc1nc(Nc2cccc(F)c2)nc(NCc2ccco2)c1[N+](=O)[O-]	MazF activator 66
C=CCn1cc(/C=C/c2cc[n+](C)cc2)c2ccccc21	MazF activator 70
O=C(CCc1ccc(O)cc1)c1c(O)cc(O)cc1O	none (no result: SARS 3CLpro inh)
Cc1nc(N2CCCCC2)c2c(C)c(C(=O)Nc3cccc(C(F)(F)F)c3)sc2n1	none
CCCCN1/C(=C/c2ccc3ccccc3[n+]2CC)Sc2ccccc21	PfHsp40 rescue 128
O=C(CSc1ccc2nnc(CCNC(=O)c3ccccc3)n2n1)NCc1ccccc1	none
Cc1ccc(S(=O)(=O)NN)c(C)c1N1CCCC1=O	MazF activator 164.7
CC(C)c1ccc(NC2CCCN(C(=O)c3cccc4nccnc34)C2)cc1 (configuration not stated)	none
CCNc1ccc(S(=O)(=O)NCCN(C)C)cc1[N+](=O)[O-]	none
O=C(NCc1ccc(OC(F)(F)F)cc1)c1cc(-c2ccccc2)nn1CC1CC(c2cccnc2)=NO1 (configuration not stated)	PfHsp40 rescue 65 (no result: DUSP3 inh, SARS 3CLpro inh)
CCN1CCc2c(sc(NC(=O)c3ccc(C(=O)c4ccccc4)cc3)c2C(N)=O)C1	MazF activator 274
O=C(O)/C(=C\c1ccc2ccccc2c1)c1cccc2ccccc12	PfHsp40 rescue 117 (no result: DUSP3 inh, SARS 3CLpro inh)
